Records with an inconclusive call do not appear. Active and inactive are the calls of the source.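 Rule for the calls, unless noted: active = inhibition over a set limit, the all-compound mean plus 3 SD, in both replicate runs; inconclusive = over that limit in just one replicate run; inactive = at or under that limit in both runs.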
How the values were obtained:
[1] = reducers of endogenous Her2 protein level, primary screen, SKBR3 breast tumor cells, AlphaScreen, ATP viability (AID 461;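 active = Her2 level under about 52% in both replicate screens, with viability over 70% of control, limit read from the data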;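 for Her2 level: lower value means less Her2 protein in the cells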;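 for viability: percent of carrier control wells set as 100% viability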); settings: 18-24 h, measured here: SKBR3 viability, ATP luminescence, at 10 µM
[2] = biological target: Receptor tyrosine-protein kinase erbB-2 (Homo sapiens) (UniProt P04626); test: as above; settings: 18-24 h, at 10 µM, stronger effect = lower value
[3] = SK-BR-3 cell growth inhibitors, pilot screen, 24 h, human (AID 572;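 active = viability at or below 10% of carrier control in both of two separate runs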;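 note: compound exposure lasted between 18 and 24 h rather than exactly 24 h; 100% = carrier-treated control wells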); settings: SK-BR-3 viability, CellTiter-Glo luminescence, at 10 µM, stronger effect = lower value
[4] = HUVEC growth inhibition – cell-based, human, primary screen (AID 575;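 active = viability at or below 30% in both replicate assays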;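 note: 100% = median of untreated cell wells with 0.1% DMSO on each plate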); settings: HUVEC proliferation, CellTiter-Glo luminescence, 72 h; at 10 µM; stronger effect = lower value
[5] = growth inhibitors of H69AR lung tumor, primary screen, human, duplicate replicates (AID 580;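 active = viability at or under a set limit in both replicates, limit being median viability minus 3 SD, cut at about 48% in these data, passing the limit was not always enough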;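 note: 100% = mean luminescence of untreated wells and 0% = no signal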); settings: H69AR lung tumor cells viability, ATP luminescence, 72 h; at 10 µM; stronger effect = lower value
[6] = reversal of MRP1-mediated doxorubicin resistance, pilot screen, H69AR cells, doxorubicin co-treatment (AID 601;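 active = viability loss from added drug above about 55%, and viability with drug at most 40%, in both replicates, limit read from the data, passing the limit was not always enough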); settings: CellTiter-Glo, 72 h, at 10 µM; for differential viability (reversal): stronger effect = higher value
[7] = 384-well plate pilot, post-Golgi transport modulator project, inhibition of yeast transport mutant growth (AID 636; in the data active = inhibition above about 31%); settings: absorbance 615 nm, about 18 h, stronger effect = higher value
[8] = growth suppression of yeast trafficking mutant, preliminary HTS, modulators of trafficking downstream of Golgi apparatus project, 1536-format plate, OD 615 nm (AID 637; in the data active = inhibition above about 30%); settings: yeast transport mutant growth, absorbance 615 nm, 18 h; stronger effect = higher value
[9] = OD615 S. cerevisiae growth inhibition, permissive medium, pilot counter-assay, permissive growth control for S. cerevisiae lifespan shortening project (AID 705;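 active = growth inhibition above 25% in both replicates, a cutoff set 3 SD above the mean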); settings: OD615, 24 h, at 10 µM, stronger effect = higher value
[10] = Restrictive medium S. cerevisiae growth inhibition, OD615, pilot screen of yeast lifespan reduction project, restrictive growth control (AID 706;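 active = growth inhibition above a set limit, 3 SD over mean compound inhibition, in both replicates, cut at about 43% in these data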;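 note: modified DeaD lifespan yeast strain shifted to restrictive glucose medium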); settings: OD615, 48 h, at 10 µM, stronger effect = higher value
[11] = viability gain of MRP-1-high H69AR cells under doxorubicin, pilot screen, MRP-1 activator project, CellTiter-Glo, duplicate (AID 807;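 active = viability increase at or above a cutoff of the median across tested compounds plus 3 SD, cut at about 8.5% in these data, passing the limit was not always enough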;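 note: compound pretreatment 18-22 h then 72 h combined with doxorubicin; 0% = doxorubicin alone and 100% = vehicle without doxorubicin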); settings: H69AR viability with doxorubicin, CellTiter-Glo luminescence; at 10 µM; stronger effect = higher value
[12] = growth suppression of beta-catenin knockout HCT116, pilot screen, human colon tumor cells (AID 823;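 active = cell viability at or below a set limit in both duplicate runs, the limit being the all-compound median minus 4 SD, cut at about 23% in these data, passing the limit was not always enough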;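 note: 0% = wells killed by 20 µM Hyamine and 100% = untreated DMSO cell wells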); settings: CellTiter-Glo, 60 h, at 10 µM, stronger effect = lower value
[13] = growth suppression of PTEN-deleted HCT116, pilot screen, cell-based, HCT116 clonal line, CellTiter-Glo (AID 824;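 active = viability at or below 27.92% in each of two runs, the all-compound median minus 4 SD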;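 note: 0% = 20 µM Hyamine control and 100% = vehicle cell control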); settings: 60 h, at 10 µM, stronger effect = lower value
[14] = inhibitors of the yeast RAM network, pilot screen, dse1pr::URA3 reporter, 5-FOA selection (AID 869);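 note: 0% = DMSO wells with no growth and 100% = 10 µM 1-NA-PP1 with full growth; RAM network block rescues cells from 5-FOA so hits raise OD615 growth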; settings: S. cerevisiae dse1pr::URA3 5-FOA growth, OD615, 2 d; at 10 µM; stronger effect = higher value; strain carries analog-sensitive mutant Cbk1 kinase
[15] = RAM signaling pathway blockade in yeast – S. cerevisiae, Pdr1DBD-CYC8 efflux-inhibited sensitized strain, primary screen (AID 1298;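 active = RAM network inhibition above 8.4% in each of two replicates, 3 SD over the compound average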;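 note: 0% = DMSO untreated cells without growth and 100% = 10 µM 1-NA-PP1 full growth; higher means more yeast growth rescued from 5-FOA killing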); settings: S. cerevisiae cbk1-as DSE1-URA3 strain, 5-FOA growth OD615, 2 d; at 50 µM; stronger effect = higher value
[16] = H69AR cells + 2 uM doxorubicin, measured here: viability with 2 uM doxorubicin, stronger effect = lower value
[17] = H69AR cells, compound alone cytotoxicity

Sequence of Receptor tyrosine-protein kinase erbB-2 (Homo sapiens) (P04626 whole entry, looked up): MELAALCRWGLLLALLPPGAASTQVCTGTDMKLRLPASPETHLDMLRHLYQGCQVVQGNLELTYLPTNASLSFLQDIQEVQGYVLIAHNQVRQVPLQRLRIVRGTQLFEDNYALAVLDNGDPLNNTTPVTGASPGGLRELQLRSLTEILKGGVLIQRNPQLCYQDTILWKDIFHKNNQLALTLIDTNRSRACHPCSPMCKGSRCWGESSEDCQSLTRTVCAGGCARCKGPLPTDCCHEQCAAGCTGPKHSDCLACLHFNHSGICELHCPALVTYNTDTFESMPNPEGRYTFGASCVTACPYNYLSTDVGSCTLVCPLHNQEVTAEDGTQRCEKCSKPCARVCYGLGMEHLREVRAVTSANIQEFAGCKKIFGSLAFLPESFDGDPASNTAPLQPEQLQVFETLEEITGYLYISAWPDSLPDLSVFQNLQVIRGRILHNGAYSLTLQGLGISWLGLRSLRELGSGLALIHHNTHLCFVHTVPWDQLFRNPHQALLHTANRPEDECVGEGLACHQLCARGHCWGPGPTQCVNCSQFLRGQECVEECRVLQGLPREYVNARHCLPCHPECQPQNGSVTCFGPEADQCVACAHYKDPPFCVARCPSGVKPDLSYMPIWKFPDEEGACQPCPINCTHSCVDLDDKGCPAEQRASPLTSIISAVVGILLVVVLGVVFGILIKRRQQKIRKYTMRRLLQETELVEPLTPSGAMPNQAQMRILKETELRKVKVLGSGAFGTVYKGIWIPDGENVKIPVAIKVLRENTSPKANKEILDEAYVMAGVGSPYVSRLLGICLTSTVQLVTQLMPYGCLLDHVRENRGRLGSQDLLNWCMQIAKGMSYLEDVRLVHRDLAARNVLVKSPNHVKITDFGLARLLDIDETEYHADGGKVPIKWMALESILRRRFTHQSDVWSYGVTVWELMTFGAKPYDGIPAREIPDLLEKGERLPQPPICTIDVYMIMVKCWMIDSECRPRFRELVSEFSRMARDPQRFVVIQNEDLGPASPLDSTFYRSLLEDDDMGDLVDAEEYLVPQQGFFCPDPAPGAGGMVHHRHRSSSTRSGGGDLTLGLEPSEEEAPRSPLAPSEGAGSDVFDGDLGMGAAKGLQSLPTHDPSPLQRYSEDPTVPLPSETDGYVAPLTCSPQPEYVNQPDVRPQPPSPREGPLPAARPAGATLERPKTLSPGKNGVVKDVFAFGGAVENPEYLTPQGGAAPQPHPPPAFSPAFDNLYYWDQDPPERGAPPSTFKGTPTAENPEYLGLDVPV

COc1cccc(NC(=O)c2nc3nc(C)cc(C(F)F)n3n2)c1
84%: viability [6, 17]
inactive: Her2 level [2] 106% | viability [3] 100% | viability [4] 93.9% | viability [5] 84% | differential viability (reversal) ([6]; H69AR cells + 2 uM doxorubicin) -2.74% | inhibition [7] 1.47% | inhibition [8] 4.5% | growth inhibition [9] -11.3% | growth inhibition [10] -11.1% | viability increase [11] 1.69% | viability [12] 107% | viability [13] 101% | inhibition [14] 0.62% | RAM network inhibition [15] -0.33%
100%: viability [1]
86.8%: viability [6, 16]

COC(=O)COc1cccc(NC(=O)COc2ccccc2)c1
93.2%: viability [6, 16]
96.5%: viability [6, 17]
99.5%: viability [1]
inactive: Her2 level [2] 122% | viability [3] 99.5% | viability [4] 90.7% | viability [5] 96.5% | differential viability (reversal) ([6]; H69AR cells + 2 uM doxorubicin) 3.21% | inhibition [7] -0.13% | inhibition [8] -7.33% | growth inhibition [9] -12.5% | growth inhibition [10] 3.51% | viability increase [11] -0.74% | viability [12] 97.2% | viability [13] 93.7% | inhibition [14] 1.66% | RAM network inhibition [15] 2.45%

Nc1cc(N)cc(-c2nc3ccccc3o2)c1
inactive: Her2 level [2] 106% | viability [3] 100% | viability [4] 87.3% | viability [5] 93.7% | differential viability (reversal) ([6]; H69AR cells + 2 uM doxorubicin) 19.1% | inhibition [7] -2.4% | inhibition [8] 3.17% | growth inhibition [9] 1.61% | growth inhibition [10] 6.39% | viability increase [11] -0.39% | viability [12] 100% | viability [13] 95.4% | inhibition [14] 2.14% | RAM network inhibition [15] 0.61%
100%: viability [1]
93.7%: viability [6, 17]
74.7%: viability [6, 16]

COc1ccc(OC)c(C2C(C(=O)Nc3ccc(F)cc3)=C(C)Nc3nc(CCCO)nn32)c1 (stereo not given)
101%: viability [1] | viability [6, 17]
95.4%: viability [6, 16]
inactive: Her2 level [2] 120% | viability [3] 101% | viability [4] 91% | viability [5] 101% | differential viability (reversal) ([6]; H69AR cells + 2 uM doxorubicin) 5.54% | inhibition [7] 0.13% | inhibition [8] -0.83% | growth inhibition [9] -9.55% | growth inhibition [10] 7.19% | viability increase [11] -0.62% | viability [12] 99.6% | viability [13] 99.1% | inhibition [14] -1.06% | RAM network inhibition [15] -0.42%

C=C(Cl)COc1ccc2c(C)cc(=O)oc2c1
108%: viability [1]
103%: viability [6, 16]
101%: viability [6, 17]
inactive: Her2 level [2] 92.5% | viability [3] 108% | viability [4] 102% | viability [5] 101% | differential viability (reversal) ([6]; H69AR cells + 2 uM doxorubicin) -2.75% | inhibition [7] 1.89% | inhibition [8] -5.56% | growth inhibition [9] -6.04% | growth inhibition [10] 5.47% | viability increase [11] -0.42% | viability [12] 97.8% | viability [13] 84% | inhibition [14] 0.795% | RAM network inhibition [15] 0.1%

CC(=O)Nc1ccc(S(=O)(=O)Nc2nc3c(s2)CCCC3)cc1
99.5%: viability [6, 17]
88%: viability [6, 16]
inactive: Her2 level [2] 103% | viability [3] 106% | viability [4] 106% | viability [5] 99.5% | differential viability (reversal) ([6]; H69AR cells + 2 uM doxorubicin) 11.5% | inhibition [7] -8.93% | inhibition [8] -9.52% | growth inhibition [9] 4.96% | growth inhibition [10] 12.8% | viability increase [11] -1.41% | viability [12] 95.1% | viability [13] 90.7% | inhibition [14] 1.9% | RAM network inhibition [15] 2.5%
106%: viability [1]

COc1ccccc1Oc1ccc(S(=O)(=O)N2CCOCC2)cc1S(=O)(=O)N1CCOCC1
inactive: Her2 level [2] 121% | viability [3] 86.5% | viability [4] 101% | viability [5] 83.6% | differential viability (reversal) ([6]; H69AR cells + 2 uM doxorubicin) -4.58% | inhibition [7] -0.77% | inhibition [8] -6.67% | growth inhibition [9] -16.4% | growth inhibition [10] -21.3% | viability increase [11] -0.17% | viability [12] 93.6% | viability [13] 98.3% | inhibition [14] 2.41% | RAM network inhibition [15] 4.3%
83.6%: viability [6, 17]
88.1%: viability [6, 16]
86.5%: viability [1]

CCN1CCN(C(=O)C2CCN(C(=O)c3cc4sccc4n3CC)CC2)CC1
104%: viability [1]
98.3%: viability [6, 16]
inactive: Her2 level [2] 104% | viability [3] 104% | viability [4] 115% | viability [5] 83% | differential viability (reversal) ([6]; H69AR cells + 2 uM doxorubicin) -15.3% | inhibition [7] -5.07% | inhibition [8] 3.67% | growth inhibition [9] -13.3% | growth inhibition [10] -13.5% | viability increase [11] -1.69% | viability [12] 105% | viability [13] 95.5% | inhibition [14] 0.53% | RAM network inhibition [15] 0.58%
83%: viability [6, 17]

COc1ccc(C(c2sc3nc(C)nn3c2O)N2CCCCC2)cc1 (stereo not given)
90%: viability [1]
inactive: Her2 level [2] 94.5% | viability [3] 90% | viability [4] 111% | viability [5] 81.8% | differential viability (reversal) ([6]; H69AR cells + 2 uM doxorubicin) -13.7% | inhibition [7] -2.95% | inhibition [8] 1% | growth inhibition [9] -3.33% | growth inhibition [10] 8.2% | viability increase [11] -1.47% | viability [12] 100% | viability [13] 95.2% | inhibition [14] 0.45% | RAM network inhibition [15] 3.51%
81.8%: viability [6, 17]
95.5%: viability [6, 16]

CCOC(=O)N1CCC(Nc2nc3ccccc3n3cnnc23)CC1
94%: viability [1]
87.1%: viability [6, 17]
81.9%: viability [6, 16]
inactive: Her2 level [2] 89.5% | viability [3] 94% | viability [4] 85.8% | viability [5] 87.1% | differential viability (reversal) ([6]; H69AR cells + 2 uM doxorubicin) 5.21% | inhibition [7] -0.13% | inhibition [8] 3.17% | growth inhibition [9] 0.55% | growth inhibition [10] -10.8% | viability increase [11] -4.12% | viability [12] 102% | viability [13] 95.2% | inhibition [14] 1.23% | RAM network inhibition [15] 4.35%
